Drawing on PubChem BioAssay (Tox21), this text covers Potency for seven compounds.

Experiment [1] in a line: Nuclear factor erythroid 2-related factor 2/antioxidant responsive element (Nrf2/ARE) small molecule agonists: qHTS cell viability counter screen in human keratinocytes (AID 1919968; active = well fitted curve in the direction sought with a large enough effect in the repeat runs; an effect the other way counts as inactive or inconclusive; also: nearly all actives have a fitted effect of over 55% in size; also: potency is read from the fitted curve at half-maximal effect). The gist of the method: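 Stably transfected HaCaT (KeratinoSens), 1,500/well. Test agents in DMSO were applied for 23 h, 37 C/5% CO2. CellTiter-Fluor was incubated 1 h before the fluorescence read.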

Experiment [2] is described as follows: Nuclear factor erythroid 2-related factor 2/antioxidant responsive element (Nrf2/ARE) small molecule agonists: luciferase reporter gene qHTS assay in human keratinocytes (AID 1919969). Also: nearly all actives have a fitted effect of over 35% in size. In general terms: In a reporter assay the amount or activity of a reporter protein is the signal.
The target in experiment [3] is Gonadotropin-releasing hormone receptor (Homo sapiens) (UniProt P30968). Nature of the experiment: Human gonadotropin-releasing hormone receptor (GnRHR) small molecule agonists, calcium flux assay in GnRHR-HEK293 cells (AID 1920063). Also: nearly all actives have a fitted effect of over 35% in size. The method in brief: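 Stable human GnRHR HEK293 line. 18 h plating, then calcium dye for 1 h at 37 C. Agonist-mode compound addition from DMSO stocks; fluorescence monitored 3 min.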
(A change in cytosolic calcium serves as a functional read-out for many receptors and channels.)

In experiment [4] the target is KiSS-1 receptor (Homo sapiens) (UniProt Q969F8). Nature of the experiment: Human kisspeptin (KISS1R) small molecule agonists, calcium flux assay in KISS1R-HEK293 cells (AID 1920064; active = well fitted curve in the direction sought with a large enough effect in the repeat runs; an effect the other way counts as inactive or inconclusive). The method in brief: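 After overnight (18 h) culture at 37 C/5% CO2, human KISS1R-HEK293 cells received calcium dye for 1 h, then test compound; emission at 540 nm (excitation 480 nm) was tracked for 3 min.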

Experiment [5] in a line: G protein-coupled receptor (GPCR) small molecule agonists, calcium flux assay: HEK293 wild type cell line counter screen (AID 1920065). The gist of the method: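 Following 18 h incubation at 37 C/5% CO2, plates got calcium dye for 1 h; compounds, ATP or DMSO were then pinned in and fluorescence followed kinetically (480/540 nm).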
A short description of experiment [6]: p53 small molecule agonists, cell-based qHTS assay with human liver microsomes (AID 1963577).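 Also: p53 response element beta-lactamase reporter cells with liver microsomes plus NADPH.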 The method in brief:
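Metabolically competent format: test substances, human liver microsomes and NADPH (both 0.5 mg/mL final) incubated with p53RE-bla cells 16 h at 37 C. Beta-lactamase reporter signal then quantified by fluorescence.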
In general terms: In qHTS, concentration-response curves come from the screen itself.

A short description of experiment [7]: p53 small molecule agonists, cell-based qHTS assay with rat liver microsomes (AID 1963578). The method in brief:
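Each plate received p53RE-bla cells, then compound, then rat liver microsomes and NADPH (both 0.5 mg/mL final). Plates were held 16 h at 37 C, and beta-lactamase activity was detected with LiveBLAzer over 2 h.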

Experiment [8] can be described thus: p53 small molecule agonists, cell-based qHTS assay with human liver microsomes: qHTS cell viability counter screen (AID 1963579). Also: nearly all actives have a fitted effect of over 45% in size. The gist of the method: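 Tox21 library compounds, delivered from DMSO stocks, were tested on p53RE-bla cells together with 0.5 mg/mL human liver microsomes and 0.5 mg/mL NADPH (final) over 16 h at 37 C; CellTiter-Glo luminescence served as the cytotoxicity measure.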

Experiment [9] can be described thus: p53 small molecule agonists, cell-based qHTS assay with rat liver microsomes: qHTS cell viability counter screen (AID 1963580). Also: nearly all actives have a fitted effect of over 45% in size. The gist of the method:
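After the beta-lactamase ratio was read, CellTiter-Glo was added to the same wells and luminescence measured at 30 min; cells had been treated 16 h at 37 C with compounds, rat liver microsomes and NADPH (0.5 mg/mL final each).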

A short description of experiment [10]: p53 small molecule agonists, cell-based qHTS assay: qHTS cell viability counter screen (AID 1963581). Also: nearly all actives have a fitted effect of over 45% in size. The gist of the method:
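qHTS counter screen: 16 h compound exposure at 37 C of p53RE-bla HCT-116 cells (4,000 per well, seeded 5 h prior), cell viability by ATP luminescence.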

The nature of experiment [11]: p53 small molecule agonists, cell-based qHTS assay (AID 1963582; active = well fitted activation curve with a large enough effect in the signal ratio in the repeat runs, not every such curve was filed as active; the % refers to the signal ratio). The gist of the method: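 Measured: fluorescence from cleaved LiveBLAzer substrate. System: p53RE-bla cells, 16 h compound treatment at 37 C, 2 h substrate step at room temperature.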
Experiment [12] deals with 5-hydroxytryptamine receptor 2A (Homo sapiens) (UniProt P28223). Nature of the experiment: 5-hydroxytryptamine receptor 2A (HTR2A) small molecule antagonists, cell-based qHTS assay (AID 1963586). Also: nearly all actives have a fitted effect of over 45% in size. The gist of the method: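 CHO cells stably expressing human HTR2A were plated for 18 h at 37 C, then loaded with calcium dye for 1 h. Compounds were preincubated 5 min at room temperature before DOI (4 nM solution) was added. Kinetic fluorescence was read for 3 min.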

The nature of experiment [13]: cAMP Responsive Elements (CRE) small molecule agonists, cell-based qHTS assay (AID 1963590). The gist of the method: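 Test agents in DMSO were incubated 3 h at 37 C/5% CO2 with CRE-bla HEK 293T cells seeded 18 h earlier; LiveBLAzer B/G FRET substrate was added and read after 2 h at room temperature.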
Experiment [14] in a line: cAMP Responsive Elements (CRE) small molecule antagonists, cell-based qHTS assay (AID 1963591; active = well fitted inhibition curve with a large enough effect in the signal ratio in the repeat runs, not every such curve was filed as active; the % refers to the signal ratio). The method in brief: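 Reporter line CRE-bla HEK 293T in dialyzed-FBS DMEM; cells preincubated 18 h, treated 3 h with compound plus NKH477 (0.25 uM final); LiveBLAzer FRET, 2 h RT.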
For experiment [15], the target named is Beta-2 adrenergic receptor (Homo sapiens) (UniProt P07550). Nature of the experiment: Adrenergic beta2 receptor (ADRB2) small molecule antagonists, cell-based qHTS assay (AID 1963592). Also: series mostly up to about 92 µM; nearly all actives have a fitted effect of over 50% in size. The method in brief:
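Assay format: CHO-ADRB2 cells, 18-20hr seeding at 37C/5% CO2, then compound plus 1nM isoproterenol agonist mix for 0.5hr RT. Homogeneous time-resolved fluorescence cAMP detection after 1hr, expressed as 665/615 nm ratio.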

For experiment [16] the target is unchanged. As to the kind of experiment: Adrenergic beta2 receptor (ADRB2) small molecule agonists, cell-based qHTS assay (AID 1963593).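 Also: CHO cells stably overexpressing human ADRB2.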 The gist of the method: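 CHO cells stably over-expressing ADRB2 were plated overnight at 37C, then dosed with compounds plus a stimulation mix containing 100uM IBMX and 25uM Ro-20-1724 for 0.5hr at room temperature. cAMP was measured by HTRF competition, 1hr.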

In experiment [17] the target is D(2) dopamine receptor (Homo sapiens) (UniProt P14416). Nature of the experiment: Dopamine D2 receptor (DRD2) small molecule agonists, cell-based qHTS assay (AID 1963594). Also: nearly all actives have a fitted effect of over 35% in size. The gist of the method:
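HEK293 cells stably expressing human DRD2, pre-treated with PDE inhibitor Ro20-1724 (0.1 mM final) and compound 10 min at room temperature, then stimulated with NKH477 (200nM […]) for 30 min. cAMP read by HTRF (665/620 nm).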

Experiment [18] has the same target. As to the kind of experiment: Dopamine D2 receptor (DRD2) small molecule antagonists, cell-based qHTS assay (AID 1963595; active = well fitted inhibition curve with a large enough effect in the signal ratio in the repeat runs, with a control signal flat; the % refers to the signal ratio). The gist of the method:
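HTRF cAMP read-out at 665 and 620 nm emission (340 nm excitation). Antagonist mode: compounds were tested against 12 nM quinpirole in DRD2-HEK293 cells, with 200 nM NKH477 raising cAMP and 0.1 mM Ro20-1724 blocking its breakdown.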

Experiment [19] deals with 5-hydroxytryptamine receptor 2A (Homo sapiens) (UniProt P28223). As to the kind of experiment: 5-hydroxytryptamine receptor 2A (HTR2A) small molecule agonists, cell-based qHTS assay (AID 1963587). Also: nearly all actives have a fitted effect of over 30% in size. The gist of the method:
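CHO cells stably expressing human HTR2A, plated 18 h, loaded with calcium dye 1 h at 37 C. Agonist mode: compounds added and intracellular calcium fluorescence recorded kinetically for 2 min at 1 sec intervals.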

Experiment [20] deals with Muscarinic acetylcholine receptor M1 (Homo sapiens) (UniProt P11229). Nature of the experiment: Cholinergic receptor muscarinic 1 (CHRM1) small molecule antagonists, cell-based qHTS assay (AID 1963588). Also: nearly all actives have a fitted effect of over 40% in size. Also: potency is read from the fitted curve at half-maximal effect. The method in brief: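 Compounds were tested at 15 concentrations in three independent runs. Dye-loaded CHRM1-CHO cells were exposed 5 min at room temperature before stimulation by acetylcholine added at 50nM. Intracellular calcium was read kinetically on FDSS for 3 min.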

Where “and” joins values, the source holds several entries; their conditions need not be identical. Equal entries are not always repeated. Records with an inconclusive call do not appear. Calls of active or inactive are those of the source. Unless noted, calls follow the shape of the full dose curve.

Chain of Beta-2 adrenergic receptor (Homo sapiens) (P07550 whole entry, looked up): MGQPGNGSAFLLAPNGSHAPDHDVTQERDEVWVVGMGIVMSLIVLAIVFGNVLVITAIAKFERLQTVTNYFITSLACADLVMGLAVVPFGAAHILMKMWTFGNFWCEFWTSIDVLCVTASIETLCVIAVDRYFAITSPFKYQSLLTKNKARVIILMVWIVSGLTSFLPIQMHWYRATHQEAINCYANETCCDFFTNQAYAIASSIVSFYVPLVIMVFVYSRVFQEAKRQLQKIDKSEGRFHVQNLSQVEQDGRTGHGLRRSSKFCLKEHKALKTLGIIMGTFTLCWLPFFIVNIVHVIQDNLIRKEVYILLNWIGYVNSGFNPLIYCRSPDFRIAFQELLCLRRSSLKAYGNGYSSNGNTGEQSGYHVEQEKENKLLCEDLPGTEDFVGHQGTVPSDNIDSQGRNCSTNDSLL
Chain of Gonadotropin-releasing hormone receptor (Homo sapiens) (P30968 whole entry, looked up): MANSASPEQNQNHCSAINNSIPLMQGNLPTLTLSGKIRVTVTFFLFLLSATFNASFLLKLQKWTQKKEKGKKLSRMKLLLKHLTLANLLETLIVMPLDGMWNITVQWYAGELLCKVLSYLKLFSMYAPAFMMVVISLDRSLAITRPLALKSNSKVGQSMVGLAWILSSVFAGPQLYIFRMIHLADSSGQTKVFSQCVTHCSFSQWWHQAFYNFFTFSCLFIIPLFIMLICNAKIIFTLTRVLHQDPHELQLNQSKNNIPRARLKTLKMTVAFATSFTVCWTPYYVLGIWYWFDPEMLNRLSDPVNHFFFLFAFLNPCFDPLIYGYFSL
Chain of Muscarinic acetylcholine receptor M1 (Homo sapiens) (P11229 whole entry, looked up): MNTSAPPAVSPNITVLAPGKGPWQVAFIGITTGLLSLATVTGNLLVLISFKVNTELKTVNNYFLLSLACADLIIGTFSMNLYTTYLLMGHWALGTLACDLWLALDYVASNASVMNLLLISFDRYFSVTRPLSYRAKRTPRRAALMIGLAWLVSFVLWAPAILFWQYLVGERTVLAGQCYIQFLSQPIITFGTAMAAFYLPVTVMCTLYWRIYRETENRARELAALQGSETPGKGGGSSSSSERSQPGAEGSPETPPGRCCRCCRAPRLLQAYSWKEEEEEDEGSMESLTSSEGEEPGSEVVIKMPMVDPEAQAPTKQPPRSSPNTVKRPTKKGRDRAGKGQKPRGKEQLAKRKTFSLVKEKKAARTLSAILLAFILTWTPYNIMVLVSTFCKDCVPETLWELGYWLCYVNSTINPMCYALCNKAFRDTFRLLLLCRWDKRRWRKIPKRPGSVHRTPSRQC
Chain of D(2) dopamine receptor (Homo sapiens) (P14416 whole entry, looked up): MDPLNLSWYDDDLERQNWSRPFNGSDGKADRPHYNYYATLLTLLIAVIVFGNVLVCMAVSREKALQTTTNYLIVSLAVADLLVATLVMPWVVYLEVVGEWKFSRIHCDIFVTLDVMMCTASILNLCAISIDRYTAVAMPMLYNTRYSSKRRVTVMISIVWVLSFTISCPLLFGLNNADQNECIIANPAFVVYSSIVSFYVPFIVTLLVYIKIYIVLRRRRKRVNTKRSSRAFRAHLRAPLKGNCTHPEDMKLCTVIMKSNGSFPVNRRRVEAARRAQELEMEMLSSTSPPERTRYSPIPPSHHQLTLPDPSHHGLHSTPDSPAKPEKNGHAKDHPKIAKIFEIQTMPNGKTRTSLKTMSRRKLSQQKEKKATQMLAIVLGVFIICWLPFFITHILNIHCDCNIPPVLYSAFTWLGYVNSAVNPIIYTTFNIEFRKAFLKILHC
Chain of 5-hydroxytryptamine receptor 2A (Homo sapiens) (P28223 whole entry, looked up): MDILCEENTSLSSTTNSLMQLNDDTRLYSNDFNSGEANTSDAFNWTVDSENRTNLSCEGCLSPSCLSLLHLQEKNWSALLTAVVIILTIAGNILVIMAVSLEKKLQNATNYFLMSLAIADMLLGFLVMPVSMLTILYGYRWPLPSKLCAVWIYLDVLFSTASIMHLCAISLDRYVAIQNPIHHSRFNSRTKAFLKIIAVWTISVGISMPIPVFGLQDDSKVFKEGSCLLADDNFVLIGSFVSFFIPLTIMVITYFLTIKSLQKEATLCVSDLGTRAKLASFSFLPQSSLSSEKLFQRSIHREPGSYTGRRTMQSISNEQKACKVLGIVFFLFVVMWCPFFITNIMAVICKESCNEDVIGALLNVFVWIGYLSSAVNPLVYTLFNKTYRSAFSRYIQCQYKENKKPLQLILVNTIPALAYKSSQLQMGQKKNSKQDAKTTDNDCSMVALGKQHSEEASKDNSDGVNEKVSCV
Chain of KiSS-1 receptor (Homo sapiens) (Q969F8 whole entry, looked up): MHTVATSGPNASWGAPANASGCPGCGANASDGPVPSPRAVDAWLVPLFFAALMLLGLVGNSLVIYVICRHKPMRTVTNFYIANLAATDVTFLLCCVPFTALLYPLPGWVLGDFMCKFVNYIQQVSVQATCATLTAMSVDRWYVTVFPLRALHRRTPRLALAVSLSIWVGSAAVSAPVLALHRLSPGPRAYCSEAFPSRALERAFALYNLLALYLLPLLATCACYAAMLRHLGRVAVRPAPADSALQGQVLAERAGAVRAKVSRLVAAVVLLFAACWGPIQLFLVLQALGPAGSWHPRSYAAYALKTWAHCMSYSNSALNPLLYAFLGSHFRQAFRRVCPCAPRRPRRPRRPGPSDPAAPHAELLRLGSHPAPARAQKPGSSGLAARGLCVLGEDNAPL

As to `CC(C)OP(=O)(CP(=O)(OC(C)C)OC(C)C)OC(C)C`, the Potency entry in experiment [1], in [2], in experiment [3], in experiment [4], in experiment [5] and in experiment [6] was “inactive” in each case. Moreover, the Potency entry in [7], in experiment [8], in [9], in experiment [10], in experiment [11] and in [12] was “inactive” in each case. The Potency entry in experiment [13], in experiment [14], in experiment [15], in experiment [16], in experiment [17] and in [18] was “inactive” each time.
As for `c1ccc2c(c1)Cc1ccccc1-2`, the Potency entry in experiment [1], in experiment [2], in experiment [3], in experiment [4], in experiment [5] and in [6] was “inactive” throughout. The Potency result in experiment [7], in experiment [8], in experiment [9], in experiment [10], in [11] and in experiment [12] was “inactive” each time. Besides, the Potency result in experiment [19], in experiment [20], in experiment [13], in [14], in experiment [15] and in [17] was “inactive” each time. Further, in [18], the Potency entry was “inactive”.
For `CC(C)(C)C1CCC(O)CC1` (stereo not given), the Potency result in experiment [1], in experiment [2], in [3], in [4], in experiment [5] and in experiment [6] was “inactive” each time. Also, the Potency entry in experiment [7], in experiment [8], in [9], in experiment [10], in [11] and in [12] was “inactive” each time. The Potency entry in experiment [20], in experiment [13], in experiment [14], in experiment [15], in experiment [16] and in experiment [17] was “inactive” throughout. Besides, the Potency result in experiment [18] is “inactive”.
Consider `CCCCCCCCCCCC[N+](C)(C)C`, for which the Potency in experiment [1] was 48.4 µM (active) and 30.6 µM (active) and 48.6 µM (active); in experiment [20], 374 nM (active) and 421 nM (active) and 334 nM (active). Also, the Potency entry in [2], in experiment [3], in [4], in [5], in experiment [6] and in [7] was “inactive” in each case. The Potency entry in experiment [8], in [9], in [10], in [11], in experiment [12] and in experiment [19] was “inactive” each time. The Potency result in experiment [15], in experiment [17] and in [18] was “inactive” in each case.
As to `COc1ccc(OC)cc1`, the Potency result in experiment [1], in experiment [2], in experiment [3], in experiment [4], in experiment [5] and in [6] was “inactive” in each case. The Potency result in experiment [7], in [8], in [9], in experiment [10], in experiment [11] and in [12] was “inactive” in each case. The Potency result in experiment [19], in experiment [13], in experiment [14], in experiment [15], in [16] and in experiment [17] was “inactive” each time. Further, in experiment [18], the Potency result is “inactive”.
`CC(C)(CO)COC(=O)C(C)(C)CO`: the Potency result in [1], in experiment [2], in experiment [3], in [4], in [5] and in experiment [6] was “inactive” each time. For the same compound, the Potency entry in [7], in [8], in experiment [9], in experiment [10], in experiment [11] and in experiment [12] was “inactive” throughout. The Potency result in experiment [19], in experiment [20], in experiment [13], in [14], in [15] and in experiment [17] was “inactive” throughout. The Potency entry in experiment [18] is “inactive”.
Consider `CCCCCC(=O)O`, for which the Potency entry in experiment [1], in experiment [2], in experiment [3], in experiment [4], in experiment [5] and in [6] was “inactive” each time. Besides, the Potency result in experiment [7], in experiment [8], in experiment [9], in experiment [10], in experiment [11] and in [12] was “inactive” throughout. Further, the Potency entry in experiment [19], in [13], in [14], in experiment [15], in experiment [16] and in experiment [17] was “inactive” each time. Moreover, the Potency entry in experiment [18] was “inactive”.
